Reference: article PMC11062922 (Nature Chemical Biology, 2023)
Like-named read-outs stand apart in the source and are kept apart here.

Experiments:
CSNK1D = tested on: CSNK1D; parameters: species or system human, MV4-11 + K-562 + COLO205 + SK-N-BE2 + OVCAR-8; settings: compound concentrations:0.3nM, 1nM, 3nM, 10nM, 30nM, 100nM, 300nM, 1000nM,R2:0.90408083948088502,slope:1.4813297755061099,EC50 Standard Error, by the legend:Standard error of the EC50 estimation as provided by the drc package.
CSNK1E = tested on: CSNK1E; parameters: species or system human, MV4-11 + K-562 + COLO205 + SK-N-BE2 + OVCAR-8; settings: compound concentrations:0.3nM, 1nM, 3nM, 10nM, 30nM, 100nM, 300nM, 1000nM,R2:0.89444069129231096,slope:0.86279178326481998,EC50 Standard Error, by the legend:Standard error of the EC50 estimation as provided by the drc package.
MAPK14 = tested on: MAPK14; parameters: species or system human, MV4-11 + K-562 + COLO205 + SK-N-BE2 + OVCAR-8; settings: compound concentrations:0.3nM, 1nM, 3nM, 10nM, 30nM, 100nM, 300nM, 1000nM,R2:0.95433345689641902,slope:0.62517275376181303,EC50 Standard Error, by the legend:Standard error of the EC50 estimation as provided by the drc package.
MAPKAPK2 = tested on: MAPKAPK2; parameters: species or system human, MV4-11 + K-562 + COLO205 + SK-N-BE2 + OVCAR-8; settings: compound concentrations:0.3nM, 1nM, 3nM, 10nM, 30nM, 100nM, 300nM, 1000nM,R2:0.91890870064253904,slope:1.05096662120135,EC50 Standard Error, by the legend:Standard error of the EC50 estimation as provided by the drc package.
RIPK2 = tested on: RIPK2; parameters: species or system human, MV4-11 + K-562 + COLO205 + SK-N-BE2 + OVCAR-8; settings: compound concentrations:0.3nM, 1nM, 3nM, 10nM, 30nM, 100nM, 300nM, 1000nM,R2:0.98843771673654501,slope:0.97698272947785902,EC50 Standard Error, by the legend:Standard error of the EC50 estimation as provided by the drc package.
RIPK3 = tested on: RIPK3; parameters: species or system human, MV4-11 + K-562 + COLO205 + SK-N-BE2 + OVCAR-8; settings: compound concentrations:0.3nM, 1nM, 3nM, 10nM, 30nM, 100nM, 300nM, 1000nM,R2:0.88646274803772895,slope:5.0878054739021197,EC50 Standard Error, by the legend:Standard error of the EC50 estimation as provided by the drc package.
SPR = tested on: SPR; parameters: species or system human, MV4-11 + K-562 + COLO205 + SK-N-BE2 + OVCAR-8; settings: compound concentrations:0.3nM, 1nM, 3nM, 10nM, 30nM, 100nM, 300nM, 1000nM,R2:0.99512909296274499,slope:1.24359258072984,EC50 Standard Error, by the legend:Standard error of the EC50 estimation as provided by the drc package.
TGFBR2 = tested on: TGFBR2; parameters: species or system human, MV4-11 + K-562 + COLO205 + SK-N-BE2 + OVCAR-8; settings: compound concentrations:0.3nM, 1nM, 3nM, 10nM, 30nM, 100nM, 300nM, 1000nM,R2:0.95772159417417102,slope:0.90025260883160396,EC50 Standard Error, by the legend:Standard error of the EC50 estimation as provided by the drc package.
ACVR2B = tested on: ACVR2B; parameters: species or system human, MV4-11 + K-562 + COLO205 + SK-N-BE2 + OVCAR-8; settings: read-out: apparent Kd, n = 1
PRKD1 = tested on: PRKD1; parameters: species or system human, MV4-11 + K-562 + COLO205 + SK-N-BE2 + OVCAR-8; settings: read-out: apparent Kd, n = 1
AAK1 = settings: compound concentrations:3nM, 10nM, 30nM, 100nM, 300nM, 1000nM, 3000nM, 30000nM,R2:0.99102510116180997,slope:1.0759365754475601,EC50 Standard Error, by the legend:Standard error of the EC50 estimation as provided by the drc package.
AURKA = settings: compound concentrations:3nM, 10nM, 30nM, 100nM, 300nM, 1000nM, 3000nM, 30000nM,R2:0.99130699388271104,slope:0.94634188293278299,EC50 Standard Error, by the legend:Standard error of the EC50 estimation as provided by the drc package.
AURKB = settings: compound concentrations:3nM, 10nM, 30nM, 100nM, 300nM, 1000nM, 3000nM, 30000nM,R2:0.99833060468955204,slope:0.90064720888108796,EC50 Standard Error, by the legend:Standard error of the EC50 estimation as provided by the drc package.
BCR = settings: compound concentrations:3nM, 10nM, 30nM, 100nM, 300nM, 1000nM, 3000nM, 30000nM,R2:0.97560136182595103,slope:1.05645406378656,EC50 Standard Error, by the legend:Standard error of the EC50 estimation as provided by the drc package.
BMP2K = settings: compound concentrations:3nM, 10nM, 30nM, 100nM, 300nM, 1000nM, 3000nM, 30000nM,R2:0.98755156955359502,slope:1.4167647234137799,EC50 Standard Error, by the legend:Standard error of the EC50 estimation as provided by the drc package.
BMPR2 = settings: compound concentrations:3nM, 10nM, 30nM, 100nM, 300nM, 1000nM, 3000nM, 30000nM,R2:0.93324573239730002,slope:2.2231806087315,EC50 Standard Error, by the legend:Standard error of the EC50 estimation as provided by the drc package.
CCNH = settings: compound concentrations:3nM, 10nM, 30nM, 100nM, 300nM, 1000nM, 3000nM, 30000nM,R2:0.984368608654974,slope:1.5961170242536,EC50 Standard Error, by the legend:Standard error of the EC50 estimation as provided by the drc package.
CHEK1 = settings: compound concentrations:3nM, 10nM, 30nM, 100nM, 300nM, 1000nM, 3000nM, 30000nM,R2:0.99154934454702504,slope:1.2455496028398201,EC50 Standard Error, by the legend:Standard error of the EC50 estimation as provided by the drc package.
EPHA1 = settings: compound concentrations:3nM, 10nM, 30nM, 100nM, 300nM, 1000nM, 3000nM, 30000nM,R2:0.96586410409124401,slope:0.42399886433003398,EC50 Standard Error, by the legend:Standard error of the EC50 estimation as provided by the drc package.
EPHA7 = settings: compound concentrations:3nM, 10nM, 30nM, 100nM, 300nM, 1000nM, 3000nM, 30000nM,R2:0.88780253900259998,slope:1.37394463734268,EC50 Standard Error, by the legend:Standard error of the EC50 estimation as provided by the drc package.
[1] = compound concentrations:100 nM and 1000 nM (sheet 'Samples')

Work on Cl.NCc1ccc(-c2nc(-c3ccc(Cl)c(O)c3)c(-c3ccncc3)[nH]2)cc1 [SB-476429-A] yielded an EC50 (CSNK1D) of 300 nM, a Kd (CSNK1D; read-out: apparent Kd) of 300 nM and an EC50 (CSNK1E) of 642 nM. For the same compound, the Kd (CSNK1E; read-out: apparent Kd) was 642 nM, the EC50 (MAPK14) was 174 nM and the Kd (MAPK14; read-out: apparent Kd) was 174 nM. For the same compound, the EC50 (MAPKAPK2) was 174 nM, the Kd (MAPKAPK2; read-out: apparent Kd) was 174 nM and the EC50 (RIPK2) was 55.9 nM. It also gave a Kd (RIPK2; read-out: apparent Kd) of 28.8 nM, an EC50 (RIPK3) of 296 nM and a Kd (RIPK3; read-out: apparent Kd) of 289 nM. The EC50 (SPR) was 32.8 nM, the Kd (SPR; read-out: apparent Kd) was 32.8 nM and the EC50 (TGFBR2) was 871 nM. For the same compound, the Kd (TGFBR2; read-out: apparent Kd) was 767 nM.

Cc1ccc(Nc2ccnc(Nc3ccc4c(c3)CS(=O)(=O)C4)n2)cc1O.Cl [GW579362A] showed a potency estimated from few doses (ACVR2B; compound concentrations: 100 nM and 1000 nM (sheet 'Samples'), CATDS: 0.34366648341671902) of 12.4 nM.

O=C1NC(=O)C(N2CCc3ccccc32)=C1c1ccccc1Cl [SB-373598] was tested, and the potency estimated from few doses (PRKD1; [1]) was 1580 nM.

Work on TAK659 yielded an EC50 (AAK1) of 997 nM, a Kd (AAK1; read-out: apparent Kd) of 720 nM and an EC50 (AURKA) of 1280 nM. For the same compound, the Kd (AURKA; read-out: apparent Kd) was 590 nM, the EC50 (AURKB) was 161 nM and the Kd (AURKB; read-out: apparent Kd) was 86.7 nM. It also gave an EC50 (BCR) of 1020 nM, a Kd (BCR; read-out: apparent Kd) of 528 nM and an EC50 (BMP2K) of 537 nM. For the same compound, the Kd (BMP2K; read-out: apparent Kd) was 456 nM, the EC50 (BMPR2) was 325 nM and the Kd (BMPR2; read-out: apparent Kd) was 257 nM. It also gave an EC50 (CCNH) of 1730 nM, a Kd (CCNH; read-out: apparent Kd) of 1580 nM and an EC50 (CHEK1) of 149 nM. The Kd (CHEK1; read-out: apparent Kd) was 133 nM, the EC50 (EPHA1) was 2910 nM and the Kd (EPHA1; read-out: apparent Kd) was 1000 nM. The EC50 (EPHA7) was 810 nM and the Kd (EPHA7; read-out: apparent Kd) was 617 nM.

Work on CCn1c(-c2nonc2N)nc2c(-c3ccccc3)ncc(OCCCN)c21.CCn1c(-c2nonc2N)nc2c(-c3ccccc3)ncc(OCCCN)c21.O=C(O)C(F)(F)F.O=C(O)C(F)(F)F [GSK260205A] yielded a potency estimated from few doses (PRKD1; compound concentrations: 100 nM and 1000 nM (sheet 'Samples'), CATDS: 2.9847294929188299E-2) of 1340 nM.

CNc1cc(-c2ccc3c(N)n[nH]c3c2)nc(N)n1 [GSK2224810A] showed a potency estimated from few doses (ACVR2B; [1]) of 1190 nM.
